Experimental data taken from PubChem BioAssay AID493169 (National Center for Advancing Translational Sciences (NCATS), 2011).
Inconclusive results are not listed. A call without a number means that no potency is given here. Activity calls are given as the source filed them. Calls come from the whole dose curve; as a rule, active = well fitted inhibition curve with a large enough effect; inconclusive = small, poorly fitted or top-dose-only effect; inactive = flat fitted curve, though single readings scatter.

Experiment: CHOP2 Reporter Counterscreen Assay for Inhibitors of Ubiquitin-specific Protease USP2a;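 note: activated enterokinase alone at 50 pM in a cell-free format rather than USP2a or CHOP2; nearly all actives have a fitted effect of over 55% in size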
Details: purified enterokinase, fluorogenic substrate, 485/531 nm; series mostly up to 38.3 µM
Summary of the method: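 Cell-free counterscreen with pre-activated enterokinase alone (50 pM final) in 20mM Tris-HCl pH 8.0, 2mM CaCl2, 2mM beta-mercaptoethanol, 0.05% CHAPS; compound preincubation 30 min RT, reporter substrate 25nM final, fluorescence read after 10 min (Ex 485/Em 531).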
Potency is the fitted concentration of half-maximal effect.

Compound | Potency
Cc1c2c(=O)n(-c3nc4ccccc4s3)nc-2cc(O)n1Cc1ccccc1 | 11.2 µM (active)
O=C(CCN1C(=O)/C(=C\c2ccco2)SC1=S)Nc1ccc(C(=O)O)c(O)c1 | 10 µM (active)
CC(C)(C)C1C=C(Sc2ccccc2)C(=O)O1 (stereo not given) | inactive
Cc1ccc(C(=O)Oc2coc(CSc3nnc(NC(=O)c4cccs4)s3)cc2=O)cc1 | 3.16 µM (active)
NS(=O)(=O)c1ccc(NC(=O)CN2CCCCC2)cc1 | inactive
CCCn1c(NC(=O)c2ccc(Br)cc2)nc2ccccc21 | inactive
O=C(O)c1cc(N2N=C(C(F)(F)F)/C(=C/C=C/c3ccco3)C2=O)ccc1Cl | 3.98 µM (active)
Cc1cc2c(c(=O)n1CC1CCCO1)C(c1ccco1)C(C#N)=C(N)O2 (stereo not given) | inactive
COC(=O)c1[nH]c2cc(OC)ccc2c1N | inactive
c1ccc(Nc2c3c(nc4ncnn24)CCC3)cc1 | inactive
O=C(CCNc1cccc(Cl)c1)c1ccco1 | inactive
O=C(CSc1nc(N2CCCCC2)nc(N2CCCCC2)n1)N1CCN(c2ccccc2)CC1 | inactive
CCOC(=O)c1[nH]c2ccc(OC)cc2c1NC(=O)CCN1CCC(C)CC1 | inactive
COc1cc(OC)cc(-c2c(C#Cc3ccsc3)c3cc(-c4ccc(OC)c(OC)c4)ccc3n2C)c1 | inactive
Oc1ccc(/C=N/NC(=S)N/N=C/c2ccc(O)cc2)cc1 | inactive
O=C(NN=Cc1ccc(N2CCOCC2)s1)c1ccc([N+](=O)[O-])cc1 | inactive
CC(C)OCCCNC(=O)CN1C(=O)CC(C)(C)S(=O)(=O)c2ccccc21 | inactive
Cc1ccc(C(=O)NCCNS(=O)(=O)c2ccccc2)cc1 | inactive
Cc1cc(C)n(C(=O)c2cccc(S(=O)(=O)N3CCCC3)c2)n1 | inactive
O=[N+]([O-])c1cc(-c2nnc(Nc3ccccc3)c3ccccc23)ccc1N1CCOCC1 | inactive

Compound | Potency
O=C(Cc1cc(=O)[nH]c(=O)[nH]1)NCC1CCCO1 (stereo not given) | inactive
CCCNC(=O)NCc1ccc(N2CCCC2=O)cc1 | inactive
CC(=O)O[C@H]1[C@H](O)[C@H](Oc2c(O)c(C)c3c4c2[C@@H](C)CC[C@@H]4[C@@H](C)C[C@H]3C=C(C)C)O[C@@H](C)[C@H]1O | inactive
CCN(C[C@H]1N[C@@](CC)(C(=O)OC)[C@H]2C(=O)N(Cc3ccccc3)C(=O)[C@@H]12)C(=O)Nc1ccc(C)cc1 | inactive
Cc1cc(NC(=O)CN2C(=O)NC3(CCCCC3C)C2=O)no1 (stereo not given) | inactive
CCC(C)NC(=O)C1CN(S(=O)(=O)c2ccccc2)CCN1S(=O)(=O)c1ccccc1 (stereo not given) | inactive
CC(=O)c1ccc(Nc2ncnc3c2oc2ccccc23)cc1 | inactive
COc1cc(-c2nc(-c3ccc4c(c3)-c3ccccc3S4(=O)=O)c(-c3ccccc3)[nH]2)cc(OC)c1O | inactive
O=C(N/N=C/c1ccc(-c2ccc(S(=O)(=O)Nc3ncccn3)cc2)o1)c1cc2ccccc2cc1O | 3.98 µM (active)
C=CC[C@H](CC(=O)N[C@H](CO)Cc1ccccc1)C(=O)N[C@H](COC(=O)[C@@H](CC=C)CC(=O)OC(C)(C)C)Cc1c[nH]c2ccccc12 | inactive
Cc1ccc(Nc2cc(C)nc(NCc3ccccc3)n2)cc1 | inactive
Cc1cccc(NC(=S)NCc2ccc3c(c2)cc(C)n3C)c1C | inactive
COc1ccc(NC(=O)CN(Cc2ccccc2)S(C)(=O)=O)cc1 | inactive
CC(C)CC(c1nnnn1CC1CCCO1)N1CCN(c2nc3ccccc3s2)CC1 (stereo not given) | inactive
N#CCc1ccc(NC(=O)/C=C/c2ccc([N+](=O)[O-])o2)cc1 | 10 µM (active)
COc1ccc(-c2cc(C(F)(F)F)nc(S(C)(=O)=O)n2)cc1 | inactive
CC1(C)CC(=O)C2=C(C1)NCN(CCCN1CCOCC1)C2 | inactive
CCCc1cc(=O)oc2cc(C)c(CN3CCCC3)c(O)c12 | inactive
Cc1cc(-c2csc(NC(=O)c3ccc(=O)[nH]c3)n2)c(C)n1Cc1ccccc1 | inactive
COC(=O)c1c(O)c2c([nH]c1=O)CCCC2 | inactive
